# Source: PubChem BioAssay (NCATS)
# “And” between values parts separate entries of the source, which are not always exact repeats. Identical values can stand only once. Inconclusive results are not listed. Unmarked numbers belong to inactive results. The source made the active and inactive calls. Calls follow the shape of the dose curve; as a rule, active = well fitted inhibition curve with a large enough effect; inconclusive = small, poorly fitted or top-dose-only effect; inactive = flat fitted curve, though single readings scatter.
# What was measured:
# HB3 = assay: qHTS profiling for inhibitors of Plasmodium falciparum proliferation (AID 504749); details: P. falciparum in erythrocytes, SYBR Green DNA, 72 h; series mostly up to 28.7 µM
# Method in brief: (§1)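 P. falciparum-infected erythrocytes (0.3% parasitemia, 2.5% hematocrit) incubated with compound 72 h at 37 C, 5% CO2. Parasite DNA detected by SYBR Green after lysis, overnight at room temperature; normalised to 0.29 uM artemisinin and DMSO.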
# JCK = assay: as above; details: P. falciparum in erythrocytes, SYBR Green DNA, 72 h; series mostly up to 28.7 µM
# Method in brief: as §1
# N140 = assay: as above; details: P. falciparum in erythrocytes, SYBR Green DNA, 72 h; series mostly up to 28.7 µM
# Method in brief: as §1
# P93_24 = assay: as above; details: P. falciparum in erythrocytes, SYBR Green DNA, 72 h; series mostly up to 28.7 µM
# Method in brief: as §1
# P94_40 = assay: as above; details: P. falciparum in erythrocytes, SYBR Green DNA, 72 h; series mostly up to 28.7 µM
# Method in brief: as §1
# PAD = assay: as above; details: P. falciparum in erythrocytes, SYBR Green DNA, 72 h; series mostly up to 28.7 µM
# Method in brief: as §1
# PC15 = assay: as above; details: P. falciparum in erythrocytes, SYBR Green DNA, 72 h; series mostly up to 28.7 µM
# Method in brief: as §1
# PC26 = assay: as above; details: P. falciparum in erythrocytes, SYBR Green DNA, 72 h; series mostly up to 28.7 µM
# Method in brief: as §1
# PC49 = assay: as above; details: P. falciparum in erythrocytes, SYBR Green DNA, 72 h; series mostly up to 28.7 µM
# Method in brief: as §1
# SC27B = assay: as above; details: P. falciparum in erythrocytes, SYBR Green DNA, 72 h; series mostly up to 28.7 µM
# Method in brief: as §1
# TAB109 = assay: as above; details: P. falciparum in erythrocytes, SYBR Green DNA, 72 h; series mostly up to 28.7 µM
# Method in brief: as §1
# TAB113 = assay: as above; details: P. falciparum in erythrocytes, SYBR Green DNA, 72 h; series mostly up to 28.7 µM
# Method in brief: as §1
# CRL-7250 = normal cell line; assay: Cytotoxic Profiling of Annotated Libraries Using Quantitative High-Throughput Screening (AID 1296008); details: Five cell lines viability, CellTiter-Glo ATP luminescence, 48-72 h; max response: hits give low values; as to max response: % is scaled to controls: 0 for no effect and ±100 for the full control effect
# Method in brief: (§2)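 Cells exposed to compounds for 48 or 72 hr at 37 degrees Celsius. Viability read as ATP-coupled luminescence with CellTiter-Glo after 10 min at room temperature.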
# HaCat = assay: as above; details: Five cell lines viability, CellTiter-Glo ATP luminescence, 48-72 h; max response: hits give low values
# Method in brief: as §2
# NIH3T3 = assay: as above; details: Five cell lines viability, CellTiter-Glo ATP luminescence, 48-72 h; max response: hits give low values
# Method in brief: as §2
# W2 = assay: qHTS profiling for inhibitors of Plasmodium falciparum proliferation (AID 504749); details: P. falciparum in erythrocytes, SYBR Green DNA, 72 h; series mostly up to 28.7 µM
# Method in brief: as §1
# KB-3-1 = assay: Cytotoxic Profiling of Annotated Libraries Using Quantitative High-Throughput Screening (AID 1296008); details: Five cell lines viability, CellTiter-Glo ATP luminescence, 48-72 h; max response: hits give low values; as to max response: % is scaled to controls: 0 for no effect and ±100 for the full control effect
# Method in brief: as §2
# ICS = assay: qHTS profiling for inhibitors of Plasmodium falciparum proliferation (AID 504749); details: P. falciparum in erythrocytes, SYBR Green DNA, 72 h; series mostly up to 28.7 µM
# Method in brief: as §1
# TAB165 = assay: as above; details: P. falciparum in erythrocytes, SYBR Green DNA, 72 h; series mostly up to 28.7 µM
# Method in brief: as §1
# HEK293 = assay: Cytotoxic Profiling of Annotated Libraries Using Quantitative High-Throughput Screening (AID 1296008); details: Five cell lines viability, CellTiter-Glo ATP luminescence, 48-72 h; max response: hits give low values; as to max response: % is scaled to controls: 0 for no effect and ±100 for the full control effect
# Method in brief: as §2
# Also: nearly all actives have a fitted effect of over 60% in size.
# Potency is read from the fitted curve at half-maximal effect.
structure (smiles),measurement,setting,value
O=C(Nc1ccc(Oc2ccc(Cl)cc2)c(Cl)c1)c1cc(I)cc(I)c1O,Potency,HB3,inactive
same,Potency,JCK,inactive
same,Potency,N140,inactive
same,Potency,P93_24,inactive
same,Potency,P94_40,inactive
same,Potency,PAD,inactive
same,Potency,PC15,inactive
same,Potency,PC26,inactive
same,Potency,PC49,inactive
same,Potency,SC27B,inactive
same,Potency,TAB109,inactive
same,Potency,TAB113,inactive
same,max response,CRL-7250,-12.5%
same,max response,HaCat,1.19%
same,max response,NIH3T3,0.252%
c1ccc(CNCCNCc2ccccc2)cc1,Potency,HB3,inactive
same,Potency,JCK,inactive
same,Potency,PC49,3.55 µM (active)
same,Potency,W2,4.26 µM (active)
same,max response,CRL-7250,-8.49%
same,outcome,HaCat,inactive
same,max response,KB-3-1,-3.68%
CCOc1ccc2nc3cc(N)ccc3c(N)c2c1,Potency,HB3,8.91 µM (active)
same,Potency,ICS,4.47 µM (active)
same,Potency,JCK,10 µM (active)
same,Potency,N140,10 µM (active)
same,Potency,P93_24,3.55 µM (active)
same,Potency,P94_40,5.62 µM (active)
same,Potency,PAD,7.08 µM (active)
same,Potency,PC15,10 µM (active)
same,Potency,PC49,7.94 µM (active)
same,Potency,SC27B,7.94 µM (active)
same,Potency,TAB109,3.98 µM (active)
same,Potency,TAB113,4.47 µM (active)
same,Potency,TAB165,10 µM (active)
same,Potency,W2,3.38 µM (active)
same,Potency,CRL-7250,11.9 µM (active)
same,max response,HaCat,-2.56%
same,max response,KB-3-1,-2.82%
O=S1(=O)c2cccc3cccc(c23)N1CCCN1CCN(c2ccc(F)cc2)CC1,Potency,HB3,inactive
same,Potency,JCK,inactive
same,Potency,N140,inactive
same,Potency,P93_24,inactive
same,Potency,PAD,inactive
same,Potency,PC15,inactive
same,Potency,PC49,inactive
same,Potency,SC27B,inactive
same,Potency,TAB109,inactive
same,Potency,TAB113,inactive
same,Potency,TAB165,inactive
same,Potency,W2,inactive
same,max response,HaCat,-0.344%
same,max response,KB-3-1,-1.2%
same,max response,NIH3T3,-13.9%
CCN(CC)CCOc1ccc(C(O)(Cc2ccc(Cl)cc2)c2ccc(C)cc2)cc1 (centres undefined),Potency,ICS,8.91 µM (active)
same,Potency,P93_24,8.91 µM (active)
same,Potency,TAB165,10 µM (active)
same,Potency,W2,6.01 µM (active)
same,Potency,HEK293,9.44 µM (active)
same,Potency,KB-3-1,16.4 µM (active)
COc1cc(C=C2CCC/C(=C\c3ccc(O)c(OC)c3)C2=O)ccc1O,Potency,CRL-7250,15 µM (active)
same,Potency,NIH3T3,16.8 µM (active)
NC(=NCCCCCCN=C(N)/N=C(\N)Nc1ccc(Cl)cc1)/N=C(\N)Nc1ccc(Cl)cc1,Potency,HB3,4.47 µM (active)
same,Potency,ICS,0.355 µM (active)
same,Potency,JCK,3.98 µM (active)
same,Potency,N140,0.004 µM (active)
same,Potency,P93_24,1 µM (active)
same,Potency,P94_40,3.55 µM (active)
same,Potency,PAD,3.16 µM (active)
same,Potency,PC15,2 µM (active)
same,Potency,PC26,3.79 µM (active)
same,Potency,PC49,3.16 µM (active)
same,Potency,SC27B,0.891 µM (active)
same,Potency,TAB109,3.98 µM (active)
same,Potency,TAB113,2 µM (active)
same,Potency,TAB165,0.794 µM (active)
same,Potency,W2,0.849 µM (active)
same,Potency,HEK293,7.5 µM (active) and 7.31 µM (active)
same,Potency,KB-3-1,8.2 µM (active)
